Results: PubChem BioAssay (EPA / NIEHS)
Records with an inconclusive call do not appear. Where a structure was tested more than once in an assay, its records may differ in their call. The source made the active and inactive calls. The calls were made as follows, unless noted: active = hit-call score of the fitted dose curve at least 0.9, where 1 is the maximum; inactive = score below 0.9.

Key:
[1] = molecular target: Retinoic acid receptor RXR-alpha (Homo sapiens) (UniProt P19793); experiment: ATG_RXRa_TRANS: Attagene TRANS-FACTORIAL HepG2 Assay for human Retinoid X Receptor alpha (RXRa) (AID 2283012; active = hit-call score of the fitted dose curve at least 0.9, where 1 is the maximum)
In short: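 TRANS format reporting activity of exogenous RXRa-Gal4 chimera in transiently transfected HepG2, 24 h exposure. Reporter transcripts quantified by RT-PCR with capillary electrophoresis, with gain of signal scored relative to DMSO.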

[2] = molecular target: human Thyroid Receptor alpha (THRa1), THRA (gene 7067) (UniProt P10827); experiment: ATG_THRa1_TRANS: Attagene TRANS-FACTORIAL HepG2 Assay for human Thyroid Receptor alpha (THRa1) (AID 2283014; active = hit-call score of the fitted dose curve at least 0.9, where 1 is the maximum)
In short: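 Reporter transcript induction, read by capillary electrophoresis of 6-FAM-labelled RT-PCR products, reflects activity of a transfected THRa1-Gal4 fusion in HepG2 liver cells. Cells were dosed for 24 h; activity was fitted in the positive direction against DMSO.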

[3] = molecular target: human Vitamin D Receptor (VDR), VDR (gene 7421) (UniProt P11473); experiment: ATG_VDR_TRANS: Attagene TRANS-FACTORIAL HepG2 Assay for human Vitamin D Receptor (VDR) (AID 2283022; active = hit-call score of the fitted dose curve at least 0.9, where 1 is the maximum)
In short: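 Steps: transfect HepG2 with GAL4-UAS-driven reporter constructs; dose compounds 24 h; isolate RNA, reverse-transcribe, PCR-amplify with 6-FAM-labelled primer extension and HpaI digestion; quantify fragments by capillary electrophoresis relative to DMSO.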

[4] = read-out: E-selectin (Homo sapiens) (UniProt P16581); experiment: BSK_3C_Eselectin: BioMAP Diversity Plus: 3C Assay for Eselectin Biomarker Activity (AID 2283015); details: primary human endothelial cells (HUVEC); actives raise or lower the signal
In short: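 ELISA read-out of E-selectin on endothelial monolayers after 24 h chemical treatment. Human umbilical vein primary cells served as the system, with DMSO defining baseline activity for bidirectional fitting.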

[5] = read-out: Interleukin-1 alpha (IL1a), IL1A (gene 3552); experiment: BSK_BE3C_IL1a: BioMAP Diversity Plus: BE3C Assay for Interleukin-1 alpha (IL1a) Biomarker Activity (AID 2283016); details: primary human bronchial epithelial cells; actives raise or lower the signal
In short: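 IL-1a measured by ELISA after 24 h treatment of human primary bronchial epithelial cells, with gain or loss of signal fitted versus DMSO. Parallel cultures stained with SRB gauge overt cytotoxicity.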

[6] = read-out: Monocyte Chemoattractant Protein-1 (MCP1), CCL2 (gene 6347); experiment: BSK_3C_MCP1: BioMAP Diversity Plus: 3C Assay for Monocyte Chemoattractant Protein-1 (MCP1) Biomarker Activity (AID 2283017); details: primary human endothelial cells (HUVEC); actives raise or lower the signal
In short: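 ELISA read-out of MCP-1 from human umbilical vein endothelial cell cultures harvested 24 h post-dosing. Gain or loss of signal was fitted relative to DMSO.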

[7] = read-out: Monocyte Chemoattractant Protein-1 (MCP1), CCL2 (gene 6347); experiment: BSK_4H_MCP1: BioMAP Diversity Plus: 4H Assay for Monocyte Chemoattractant Protein-1 (MCP1) Biomarker Activity (AID 2283018); details: primary human endothelial cells (HUVEC); actives raise or lower the signal
In short: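 ELISA of MCP-1 (CCL2) 24 h after chemical dosing of HUVEC in the BioMAP 4H system. Gain or loss versus DMSO fitted; parallel SRB staining (560 nm) tracked overt cytotoxicity.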

[8] = read-out: Human Leukocyte Antigen - DR isotype (HLADR), HLA-DRA (gene 3122); experiment: BSK_3C_HLADR: BioMAP Diversity Plus: 3C Assay for Human Leukocyte Antigen - DR isotype (HLADR) Biomarker Activity (AID 2283019); details: primary human endothelial cells (HUVEC); actives raise or lower the signal
In short: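 ELISA readout of surface HLA-DR on human umbilical vein endothelium, taken 24 h after chemical treatment. Gain- and loss-of-signal were both fitted relative to DMSO.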

[9] = read-out: Interleukin-8 (IL8), CXCL8 (gene 3576); experiment: BSK_3C_IL8: BioMAP Diversity Plus: 3C Assay for Interleukin-8 (IL8) Biomarker Activity (AID 2283020); details: primary human endothelial cells (HUVEC); actives raise or lower the signal
In short: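 IL-8 was measured by ELISA in HUVEC cultures 24 h after chemical dosing, with gain or loss of signal fitted relative to DMSO. Parallel SRB total-protein staining tracked overt cytotoxicity.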

[10] = read-out: Monokine induced gamma interferon (MIG), CXCL9 (gene 4283); experiment: BSK_3C_MIG: BioMAP Diversity Plus: 3C Assay for Monokine induced gamma interferon (MIG) Biomarker Activity (AID 2283021); details: primary human endothelial cells (HUVEC); actives raise or lower the signal;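 as to AC50: MIG protein level measured by immunoassay in the treated endothelial cultures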
In short: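 ELISA measurement of MIG in human umbilical vein endothelial cells 24 h after treatment. Cytotoxicity tracked by SRB staining in parallel cultures; gain or loss of signal fitted relative to DMSO.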

[11] = BSK_3C_SRB: Viability Assessment in the BioMAP Diversity Plus: 3C Assay (AID 2283023); details: primary human endothelial cells (HUVEC);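 also: fitted both ways against DMSO so a hit may be signal rise or drop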
In short: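 Absorbance at 560 nm of sulforhodamine B-stained (0.1%) total protein served as a cytotoxicity readout in human umbilical vein endothelial cells, 24 h after chemical treatment. Signal was fitted bidirectionally relative to DMSO.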

[12] = read-out: Matrix Metallopeptidase 1 (MMP1), MMP1 (gene 4312); experiment: BSK_BE3C_MMP1: BioMAP Diversity Plus: BE3C Assay for Matrix Metallopeptidase 1 (MMP1) Biomarker Activity (AID 2283024); details: primary human bronchial epithelial cells; actives raise or lower the signal
In short: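 ELISA measurement of MMP-1 after 24 h compound exposure of primary human bronchial epithelial cells. Changes in either direction fitted relative to DMSO; parallel SRB staining checked overt cytotoxicity.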

[13] = BSK_3C_Vis: BioMAP Diversity Plus: 3C Assay for Morphology Visualization (AID 2283025); details: primary human endothelial cells (HUVEC);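 also: fitted both ways so gain or loss versus DMSO counts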;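 as to AC50: light microscopy image of cell morphology used as background control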
In short: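 Light-microscopy visualization of HUVEC cultures at 24 h post-treatment, with DMSO as baseline for bidirectional fitting.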

[14] = read-out: Pselectin, SELP (gene 6403); experiment: BSK_4H_Pselectin: BioMAP Diversity Plus: 4H Assay for Pselectin Biomarker Activity (AID 2283026); details: primary human endothelial cells (HUVEC); actives raise or lower the signal
In short: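 ELISA of surface P-selectin on HUVEC, 24 h after dosing, with parallel SRB staining (0.1% after 10% TCA fixation, 560 nm) for overt cytotoxicity. Activity fitted in both directions relative to DMSO.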

[15] = BSK_4H_SRB: Viability Assessment in the BioMAP Diversity Plus: 4H Assay (AID 2283027); details: primary human endothelial cells (HUVEC);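 also: cells exposed to compound for 24 h before staining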;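 as to AC50: curves fitted both ways versus DMSO so AC50 may be loss or gain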
In short: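 HUVEC, 24 h post-dose; 10% TCA fix, 0.1% SRB stain, A560 nm. Total protein = overt cytotoxicity, parallel to biomarker read. Bidirectional fit vs DMSO baseline.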

[16] = BSK_BE3C_SRB: Viability Assessment in the BioMAP Diversity Plus: BE3C Assay (AID 2283028); details: primary human bronchial epithelial cells
In short: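 Cells (human bronchial epithelial, primary) are treated with chemicals, and after 24 h the parallel cultures are fixed in 10% TCA. These are then stained with 0.1% SRB and read at 560 nm. Gain or loss of signal is fitted relative to DMSO.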

[17] = read-out: Thrombomodulin, THBD (gene 7056); experiment: BSK_3C_Thrombomodulin: BioMAP Diversity Plus: 3C Assay for Thrombomodulin Biomarker Activity (AID 2283029); details: primary human endothelial cells (HUVEC); actives raise or lower the signal
In short: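 ELISA measurement of thrombomodulin on HUVEC surface 24 h after chemical dosing; activity fitted in both directions relative to DMSO vehicle.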

[18] = read-out: Urokinase-type plasminogen activator receptor (uPAR), PLAUR (gene 5329); experiment: BSK_4H_uPAR: BioMAP Diversity Plus: 4H Assay for Urokinase-type plasminogen activator receptor (uPAR) Biomarker Activity (AID 2283030); details: primary human endothelial cells (HUVEC); actives raise or lower the signal
In short: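 Cell-surface uPAR ELISA signal, measured 24 h after dosing human umbilical vein endothelial cells, was analyzed with bidirectional fitting relative to DMSO. Parallel SRB staining of total protein tracked overt cytotoxicity.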

[19] = molecular target: human Retinoid X Receptor beta (RXRb), RXRB (gene 6257) (UniProt P28702); experiment: ATG_RXRb_TRANS: Attagene TRANS-FACTORIAL HepG2 Assay for human Retinoid X Receptor beta (RXRb) (AID 2283013; active = hit-call score of the fitted dose curve at least 0.9, where 1 is the maximum)
In short: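 Readout is reporter transcript induction after 24 h dosing. It is measured by RT-PCR of total RNA followed by fluorescent capillary electrophoresis. HepG2 liver cells carry transfected multiple reporter units driven by an exogenous RXRb-Gal4 fusion; activity is relative to DMSO.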

Measured: AC50

Sequence of Retinoic acid receptor RXR-alpha (Homo sapiens) (P19793 whole entry, looked up, the tested form may be a part): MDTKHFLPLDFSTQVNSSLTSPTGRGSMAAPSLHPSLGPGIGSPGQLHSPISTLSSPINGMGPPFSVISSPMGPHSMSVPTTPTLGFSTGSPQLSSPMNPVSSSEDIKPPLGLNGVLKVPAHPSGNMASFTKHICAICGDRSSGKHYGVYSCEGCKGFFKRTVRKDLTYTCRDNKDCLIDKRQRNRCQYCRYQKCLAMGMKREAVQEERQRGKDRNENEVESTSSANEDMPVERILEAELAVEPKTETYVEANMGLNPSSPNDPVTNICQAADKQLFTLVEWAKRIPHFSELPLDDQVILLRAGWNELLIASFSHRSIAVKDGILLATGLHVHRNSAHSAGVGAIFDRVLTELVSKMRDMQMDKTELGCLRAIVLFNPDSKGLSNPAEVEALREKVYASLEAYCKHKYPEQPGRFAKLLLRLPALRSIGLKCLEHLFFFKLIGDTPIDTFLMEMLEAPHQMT
Sequence of human Thyroid Receptor alpha (THRa1), THRA (gene 7067) (P10827 whole entry, looked up, the tested form may be a part): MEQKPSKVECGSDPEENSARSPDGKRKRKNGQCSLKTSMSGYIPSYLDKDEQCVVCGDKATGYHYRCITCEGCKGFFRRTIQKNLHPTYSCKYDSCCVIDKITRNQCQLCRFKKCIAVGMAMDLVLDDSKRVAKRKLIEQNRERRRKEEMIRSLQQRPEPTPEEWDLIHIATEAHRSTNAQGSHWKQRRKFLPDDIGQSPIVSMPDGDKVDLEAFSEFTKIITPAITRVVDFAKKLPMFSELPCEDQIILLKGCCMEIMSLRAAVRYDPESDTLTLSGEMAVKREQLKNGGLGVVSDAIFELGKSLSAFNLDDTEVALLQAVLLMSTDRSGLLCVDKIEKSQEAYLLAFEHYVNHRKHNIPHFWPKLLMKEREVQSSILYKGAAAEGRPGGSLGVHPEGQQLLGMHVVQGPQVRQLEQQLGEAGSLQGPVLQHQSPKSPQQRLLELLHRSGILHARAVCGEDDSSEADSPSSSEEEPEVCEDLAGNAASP
Sequence of E-selectin (Homo sapiens) (P16581 whole entry, looked up): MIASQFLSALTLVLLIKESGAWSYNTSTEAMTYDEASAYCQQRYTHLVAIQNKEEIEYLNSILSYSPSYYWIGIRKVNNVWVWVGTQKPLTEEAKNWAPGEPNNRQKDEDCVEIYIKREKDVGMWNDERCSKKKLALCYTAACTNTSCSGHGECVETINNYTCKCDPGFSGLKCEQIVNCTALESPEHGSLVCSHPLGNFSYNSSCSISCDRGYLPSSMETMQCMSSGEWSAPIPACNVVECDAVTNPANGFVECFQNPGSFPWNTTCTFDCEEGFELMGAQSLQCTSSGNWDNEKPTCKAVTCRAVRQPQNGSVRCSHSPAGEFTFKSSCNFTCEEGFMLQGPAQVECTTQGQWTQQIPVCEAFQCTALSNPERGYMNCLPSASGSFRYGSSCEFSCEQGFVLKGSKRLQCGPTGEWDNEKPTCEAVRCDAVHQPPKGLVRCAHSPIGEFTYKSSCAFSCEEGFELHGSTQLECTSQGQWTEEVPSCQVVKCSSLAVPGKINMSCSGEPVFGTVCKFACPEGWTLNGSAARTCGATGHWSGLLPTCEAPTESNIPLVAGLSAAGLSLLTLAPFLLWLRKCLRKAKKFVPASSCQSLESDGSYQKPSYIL
Sequence of human Vitamin D Receptor (VDR), VDR (gene 7421) (P11473 whole entry, looked up, the tested form may be a part): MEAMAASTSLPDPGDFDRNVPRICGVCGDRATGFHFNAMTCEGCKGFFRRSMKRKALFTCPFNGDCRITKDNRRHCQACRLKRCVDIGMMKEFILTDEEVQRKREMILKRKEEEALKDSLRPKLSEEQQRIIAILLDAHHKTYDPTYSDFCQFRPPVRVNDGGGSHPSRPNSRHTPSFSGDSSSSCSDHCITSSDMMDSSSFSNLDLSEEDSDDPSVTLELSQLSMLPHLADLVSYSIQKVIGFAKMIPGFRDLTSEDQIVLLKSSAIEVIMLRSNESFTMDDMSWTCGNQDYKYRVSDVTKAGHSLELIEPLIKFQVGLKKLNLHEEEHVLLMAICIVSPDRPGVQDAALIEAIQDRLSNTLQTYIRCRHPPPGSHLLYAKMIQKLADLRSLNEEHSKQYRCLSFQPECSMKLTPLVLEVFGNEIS
Sequence of human Retinoid X Receptor beta (RXRb), RXRB (gene 6257) (P28702 whole entry, looked up, the tested form may be a part): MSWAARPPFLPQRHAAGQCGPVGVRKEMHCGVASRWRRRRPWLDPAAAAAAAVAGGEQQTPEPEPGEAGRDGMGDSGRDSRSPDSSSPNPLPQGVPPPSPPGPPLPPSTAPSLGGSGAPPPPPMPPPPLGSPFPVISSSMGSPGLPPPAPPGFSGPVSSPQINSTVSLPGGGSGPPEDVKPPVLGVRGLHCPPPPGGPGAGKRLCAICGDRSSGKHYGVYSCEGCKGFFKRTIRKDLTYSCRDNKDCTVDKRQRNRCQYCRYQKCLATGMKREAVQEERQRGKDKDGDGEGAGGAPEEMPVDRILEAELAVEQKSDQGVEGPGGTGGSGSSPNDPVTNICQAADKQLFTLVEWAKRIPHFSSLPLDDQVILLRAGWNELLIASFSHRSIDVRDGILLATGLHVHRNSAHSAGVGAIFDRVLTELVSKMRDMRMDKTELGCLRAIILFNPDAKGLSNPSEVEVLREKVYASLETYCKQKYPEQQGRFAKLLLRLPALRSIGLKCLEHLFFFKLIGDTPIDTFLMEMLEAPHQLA

C[C@]12CC[C@H]3[C@@H](CCC4=CC(=O)CC[C@@]43C)[C@@H]1CC[C@@H]2C(=O)CO
inactive: [1] | [2] | [3]

C#C[C@]1(O)CC[C@H]2[C@@H]3CCC4=Cc5oncc5C[C@]4(C)[C@H]3CC[C@@]21C
inactive: [6] | [7] | [9] | [10] | [12] | [16] | [17]
active: [1] 120 µM | [4] 1.49 µM | [5] 33.4 µM | [8] 20 µM | [11] 3.97 µM | [13] 37.5 µM | [14] 35.2 µM | [15] 7.33 µM | [18] 3.97 µM

C=O
inactive: [1] | [3]

CCCCC/C=C/C=C/C=O
active: [4] 30.1 µM | [5] 20 µM | [6] 29.4 µM | [7] 36.3 µM | [8] 20 µM | [9] 31.8 µM | [10] 36.5 µM | [11] 31.1 µM | [13] 37.4 µM | [14] 27.1 µM | [15] 30.5 µM | [18] 35.6 µM
inactive: [1] | [12] | [17]

Cc1cc(C2(c3cc(C)c(O)cc3C)OS(=O)(=O)c3ccccc32)c(C)cc1O
not listed: [2] | [3] | [13] | [16] | [19]
inactive: all other assays above

CCCC[n+]1ccccc1
inactive: [19]

CCc1ccc(C=O)cc1
inactive: [1] | [3]

C=COCCOCCOCCOC=C
inactive: [1] | [2] | [3]

Nc1nc2ccc([N+](=O)[O-])cc2s1
inactive: [1] | [2] | [3]

OCCOCCOCCOCCO
inactive: [1] | [3]

COc1nc(C)nc(N)n1
inactive: [1] | [2] | [3]

C=C(C)[C@@H]1CCC2=CC(=O)C[C@@H](C)[C@]2(C)C1
inactive: [1] | [3]

COc1cc2ncnc(Nc3cccc(Cl)c3)c2cc1OC
inactive: [1] | [2] | [3]

CC(=O)C(C)=O
inactive: [1] | [3]

CC1(C)CCC(C)(C)c2cc(C(=O)Nc3ccc(C(=O)O)cc3)ccc21
inactive: [1] | [3]

C=CC[N+](C)(C)CC=C
inactive: [1] | [3]

NC(N)=NC(=O)c1nc(Cl)c(N)nc1N
inactive: [1] | [2] | [3]

CNCCCC12CCC(c3ccccc31)c1ccccc12
inactive: [1] | [3]

Fc1c(F)c(F)c(Br)c(F)c1F
inactive: [1] | [3]

CCN(CC)c1ccc2c(-c3ccccc3C(=O)O)c3ccc(=[N+](CC)CC)cc-3oc2c1
inactive: [1] | [3]

C=C(C)C(=O)NCCCN(C)C
inactive: [1] | [3]

CCOC(=S)SSC(=S)OCC
inactive: [19]

O=C(O)c1cccc(C(F)(F)F)c1
inactive: [1] | [3]

C=CCOc1nc(OCC=C)nc(OCC=C)n1
inactive: [1] | [2] | [3]

C=CC(C)(O)CCC=C(C)CCC=C(C)C (stereo not drawn)
active: [19] 27.3 µM

COC(=O)C1=C(C)NC(C)=C(C(=O)OCCN(C)Cc2ccccc2)C1c1cccc([N+](=O)[O-])c1 (stereo not drawn)
inactive: [1] | [3]

CC(C)C1CCC(O)CC1 (stereo not drawn)
inactive: [1] | [2] | [3]

CC(C=O)Cc1ccc(C(C)C)cc1 (stereo not drawn)
inactive: [1] | [3]

CCCCO
inactive: [1] | [3]

C=C(C)C(=O)OCc1ccccc1
inactive: [19] | [2]

CC[C@]12CCCN3CCc4c(n(c5ccccc45)[C@@](O)(C(=O)OC)C1)[C@@H]32
inactive: [19]
active: [2] 28.5 µM

Nc1ccc(S(=O)(=O)O)c(N)c1
inactive: [19] | [3]

CC(CCO)CCc1ccccc1 (stereo not drawn)
inactive: [19] | [2] | [3]

CC(=O)[O][Al][O]C(C)=O
inactive: [2]
active: [19] 44.5 µM

O=C(OCc1ccccc1)C(=O)OCc1ccccc1
inactive: [19] | [3]

Clc1cccc(Cl)n1
inactive: [19] | [2]

C=C(C)C(=O)OCCOC(=O)CC(C)=O
inactive: [19]

Nc1cc([N+](=O)[O-])ccc1O
active: [12] 0.15 µM
inactive: [19] | [4] | [5] | [6] | [7] | [8] | [9] | [10] | [3] | [11] | [12] | [14] | [15] | [17] | [18]

CCN(CC)CCOC(=O)c1ccc(N)cc1
inactive: [19] | [2] | [3]

O=C1O[C@@H]2[C@@H](O)[C@H](O)O[C@@H]2[C@H]1O
inactive: [19] | [3]

NCCCN1CCOCC1
inactive: [19] | [3]

O=C(O)c1ccc([N+](=O)[O-])cc1
not listed: [1] | [16]
inactive: all other assays above
